LANA-H2A inh: blockers of LANA interaction with H2A/H2B – biochemical, FP readout, HTS, primary screen; cell-free LANA-H2A/H2B peptide, fluorescence polarization; inhibition, % (concentration not given with the values); Protein LANA1 (Human herpesvirus 8 type P (isolate GK18)), Q9QR71; 320,000 tested, 0.6% active; in the data active = inhibition mostly above about 10%, no sharp cut-off; inactive = mostly below about 6.7%
E coli Lon inh: inhibitors of E. coli Lon protease, primary screen, biochemical, fluorescence polarization; P0A9M0; purified E. coli Lon protease; inhibition, % at 7.94 µM; 360,000 tested, 0.42% active; in the data active = inhibition above about 13%, passing the limit was not always enough
LANA DNA inh: inhibitors of KSHV C-LANA binding to DNA, primary screen, biochemical, fluorescence polarization, FAM-LBS DNA, MBP-C-LANA, single point; AID 504423, 2011; 340,000 tested, 0.078% active; inhibition, % at 9 µM; Kaposi's sarcoma herpesvirus LANA C-terminal domain (residues 932-1162) DNA binding;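 active = highest replicate inhibition at or above 60% at 9 µM, even if other replicates fall short; inactive = all replicates below 60% inhibition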
Keap1 Nrf2 FP: Keap1-Nrf2 protein-protein interaction inhibitors, primary screen, biochemical, fluorescence polarization, single point | Kelch-like ECH-associated protein 1 (Homo sapiens), Q14145 | Keap1 Kelch-Nrf2 peptide fluorescence polarization, 1536-well | inhibition, % at 9.4 µM | 340,000 tested, 0.15% active | AID 504523, 2011; in the data active = inhibition above about 12%;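 note: human Keap1 Kelch domain with fluorescein labeled Nrf2 9mer peptide probe; higher means more block of Keap1 binding to Nrf2 peptide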
Target sequence (Q14145 whole entry, looked up, the tested form may be a part): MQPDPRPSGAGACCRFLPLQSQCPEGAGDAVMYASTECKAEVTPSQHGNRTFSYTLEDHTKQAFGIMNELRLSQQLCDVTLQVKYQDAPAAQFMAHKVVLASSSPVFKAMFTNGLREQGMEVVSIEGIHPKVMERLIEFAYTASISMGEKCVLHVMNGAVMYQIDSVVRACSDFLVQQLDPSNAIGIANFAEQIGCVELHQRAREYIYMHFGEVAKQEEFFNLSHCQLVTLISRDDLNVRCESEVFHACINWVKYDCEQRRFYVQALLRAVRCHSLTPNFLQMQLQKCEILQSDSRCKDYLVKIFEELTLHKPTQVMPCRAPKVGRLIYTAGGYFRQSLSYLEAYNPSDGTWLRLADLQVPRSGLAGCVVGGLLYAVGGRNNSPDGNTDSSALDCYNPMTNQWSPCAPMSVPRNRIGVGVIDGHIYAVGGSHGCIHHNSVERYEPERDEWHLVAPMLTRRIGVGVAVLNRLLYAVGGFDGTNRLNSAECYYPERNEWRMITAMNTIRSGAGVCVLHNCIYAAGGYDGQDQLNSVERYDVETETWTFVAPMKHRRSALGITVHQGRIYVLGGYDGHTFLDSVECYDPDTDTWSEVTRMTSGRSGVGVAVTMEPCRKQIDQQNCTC
RTF Ca sens inh: cardiac RTF calcium sensitivity inhibitors, primary screen, biochemical, IANBD-TnC fluorescence, EC70 calcium; 340,000 tested, 0.12% active; IANBD-labeled cardiac RTF, Ca2+ fluorescence; inhibition, % at 7.15 µM;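 active = inhibition above the mean inhibition of all tested compounds plus 3 SD, cut at about 17% in these data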;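 note: assay run at fixed EC70 calcium of 1.6 mM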
cardiac RTF act: cardiac RTF calcium sensitivity activators, primary screen, biochemical, IANBD-TnC fluorescence, EC20 calcium; Troponin I, cardiac muscle (Homo sapiens) + Troponin T, cardiac muscle (Homo sapiens) + …; IANBD-labeled TnC RTF fluorescence at EC20 calcium; 0% EC20 calcium, 100% full calcium; activation, % at 7.2 µM; 340,000 tested, 0.24% active;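 active = activation above the mean over all tested compounds plus 3 SD, cut at about 30% in these data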;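 note: rise in fluorescence read as greater calcium sensitivity of cardiac thin filaments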
Numbers stand for hits; - = inactive; . = no result shown; + = active, no number. This is a sample that favours compounds with a hit; in the whole collection about 1.3% have one here.

SMILES	LANA-H2A inh	E coli Lon inh	LANA DNA inh	Keap1 Nrf2 FP	RTF Ca sens inh	cardiac RTF act
COc1ccc(CNC(=O)N2CCN(c3ccccc3OC)CC2)cc1	-	-	-	-	-	-
O=C(NCCC1=CCCCC1)c1cccc(S(=O)(=O)N2CCCCC2)c1	-	-	-	-	-	-
CCCc1nn(C)c(C(=O)Nc2cccc(C)c2)c1Cl	-	-	-	-	-	-
C[C@H](NC(=O)c1cc2c(cn1)[nH]c1ccccc12)C(=O)O	-	-	-	-	-	-
COc1ccc(C(=O)Oc2ccc3ccc(=O)oc3c2)cc1OC	-	-	-	-	-	-
CC1=Nc2ccccc2/C1=C\c1nc(-c2ccc(F)cc2)oc1O	-	-	-	-	-	84
COc1ccc(/C=C2\SC(=O)N(CCC(=O)N(C)C3CCS(=O)(=O)C3)C2=O)cc1 (stereo unspecified)	-	-	-	-	-	-
N#Cc1c(SCc2c(Cl)cccc2Cl)nc(N)[nH]c1=S	11	-	-	-	-	-
C[C@H](NC(=O)Cc1cccc2ccccc12)C(=O)NCc1ccccc1	16	-	-	-	-	-
CCCN1C(=O)/C(=C/c2ccc(N3CCCC3)c(C)c2)NC1=S	-	-	-	-	-	68
Cc1ccc(SC(C)C(=O)N2CCC(C(N)=O)CC2)cc1 (stereo unspecified)	-	-	-	-	-	-
O=C(N/N=C\c1c[nH]c2ccccc12)c1ccc(O)cc1	73.6	-	-	-	-	-
O=C1c2ccc(-c3ccc4c(c3)C(=O)N(CCCO)C4=O)cc2C(=O)N1CCCO	-	-	-	-	-	-
Cc1cc(/C=C2\SC(=S)N(Cc3ccco3)C2=O)c(C)n1-c1cccnc1	.	-	-	-	-	89
O=C(NNC(=O)C1[C@H]2CCCC[C@@H]12)Nc1cccc2ccccc12 (stereo partly specified)	-	-	-	-	-	-
O=C(NC(Cc1ccccc1)C(=O)Oc1ccc2c(C(F)(F)F)cc(=O)oc2c1)OCc1ccccc1 (stereo unspecified)	175.1	73.7	-	-	-	-
N#CC1=C(N)OC2=C(CC/C2=C\c2ccccc2Cl)C1c1ccccc1Cl (stereo unspecified)	-	-	-	-	-	38
C[C@@H]1CN([C@H](C)CO)C(=O)c2cc(NC(=O)Nc3ccc4c(c3)OCO4)ccc2O[C@H]1CN(C)Cc1ccncc1	+	-	-	-	-	-
Cc1ccc(N2C(=O)N(CC(=O)Nc3ccc(C)c(C)c3[N+](=O)[O-])C(=O)C2C)cc1 (stereo unspecified)	130	-	-	-	-	-
CC(=O)C[C@@H](O)CC(=O)[C@@H]1OC(=O)CCCCCCCCc2ccccc21	9.2	-	-	-	-	-
O=C(COc1cccc(F)c1)Nc1nc(-c2ccccn2)cs1	.	-	.	.	.	.
Cc1nnc(N2CCOCC2)c2nn(-c3cccc(Cl)c3)c(C)c12	-	-	-	-	-	33.1
CCCc1cc(=O)[nH]c2nnc(SCC(=O)NC3CCCC3)n12	-	-	-	-	-	-
N#C/C(=C/c1ccc(-c2ccccc2)o1)c1nc(-c2cccs2)cs1	-	-	-	-	-	93
Cc1ccc(S(=O)(=O)N2CCC(C(=O)OC(C)C(=O)NC3CCCCC3C)CC2)cc1 (stereo unspecified)	-	-	-	-	-	-
SMILES	LANA-H2A inh	E coli Lon inh	LANA DNA inh	Keap1 Nrf2 FP	RTF Ca sens inh	cardiac RTF act
COc1cccc(/C=C/C(=O)OCC(=O)c2ccc(C)c(C)c2)c1OC	19.8	-	-	-	-	-
COc1ccccc1NC(=O)CSc1n[nH]c(-c2ccco2)n1	.	-	-	-	-	-
CC(OC(=O)c1cc(S(=O)(=O)N2CCOCC2)ccc1F)C(=O)NC1CCCC1 (stereo unspecified)	24.8	-	-	-	-	-
CC(=O)NC(=S)Nc1ccc(NC(=S)NC(=O)/C=C/c2ccco2)cc1	-	-	-	-	-	-
O=C(NCC(=O)N(c1cccnc1)C(C(=O)NC1CCCCC1)c1ccccc1F)c1ccco1 (stereo unspecified)	-	-	-	-	-	-
COc1ccc(N2CCN(CC(O)COCCOc3ccc(Br)cc3)CC2)cc1 (stereo unspecified)	-	-	-	-	-	-
COc1cc2c(cc1OC)CN(C1CCC(C(C)(C)C)CC1)CC2 (stereo unspecified)	.	-	-	-	-	-

Assay outcomes: PubChem BioAssay, several laboratories
